The values that follow come from PubChem BioAssay (NCATS).

Each structure is given as a SMILES string. This is one part of the list. Inconclusive results are not listed. A number with no mark means an inactive call. Active and inactive are the calls of the source. Calls come from the whole dose curve.
% is set by controls: 0 for no effect and ±100 for the full control effect; potency is the fitted concentration of half-maximal effect.

In the experiment the target is Polyprotein P1234 (Chikungunya virus (strain S27-African prototype)) (UniProt Q8JUX6). The experiment is described as follows: Selectivity profile for inhibitors of NSP2Pro chikungunya virus (CHIKV): Full length NSP2 enzyme counterscreen (CHIKV-NSP2) (AID 1964101). Note: nearly all actives have a fitted effect of over 65% in size. Conditions: Full-length CHIKV NSP2 protease enzymatic counterscreen; series mostly up to 50.7 µM; activity change, negative = inhibition: at the top concentration. The source says: PI: Natalia J. Martinez Ph.D.
Polyprotein P1234 (Chikungunya virus (strain S27-African prototype)), sequence (Q8JUX6 whole entry, looked up): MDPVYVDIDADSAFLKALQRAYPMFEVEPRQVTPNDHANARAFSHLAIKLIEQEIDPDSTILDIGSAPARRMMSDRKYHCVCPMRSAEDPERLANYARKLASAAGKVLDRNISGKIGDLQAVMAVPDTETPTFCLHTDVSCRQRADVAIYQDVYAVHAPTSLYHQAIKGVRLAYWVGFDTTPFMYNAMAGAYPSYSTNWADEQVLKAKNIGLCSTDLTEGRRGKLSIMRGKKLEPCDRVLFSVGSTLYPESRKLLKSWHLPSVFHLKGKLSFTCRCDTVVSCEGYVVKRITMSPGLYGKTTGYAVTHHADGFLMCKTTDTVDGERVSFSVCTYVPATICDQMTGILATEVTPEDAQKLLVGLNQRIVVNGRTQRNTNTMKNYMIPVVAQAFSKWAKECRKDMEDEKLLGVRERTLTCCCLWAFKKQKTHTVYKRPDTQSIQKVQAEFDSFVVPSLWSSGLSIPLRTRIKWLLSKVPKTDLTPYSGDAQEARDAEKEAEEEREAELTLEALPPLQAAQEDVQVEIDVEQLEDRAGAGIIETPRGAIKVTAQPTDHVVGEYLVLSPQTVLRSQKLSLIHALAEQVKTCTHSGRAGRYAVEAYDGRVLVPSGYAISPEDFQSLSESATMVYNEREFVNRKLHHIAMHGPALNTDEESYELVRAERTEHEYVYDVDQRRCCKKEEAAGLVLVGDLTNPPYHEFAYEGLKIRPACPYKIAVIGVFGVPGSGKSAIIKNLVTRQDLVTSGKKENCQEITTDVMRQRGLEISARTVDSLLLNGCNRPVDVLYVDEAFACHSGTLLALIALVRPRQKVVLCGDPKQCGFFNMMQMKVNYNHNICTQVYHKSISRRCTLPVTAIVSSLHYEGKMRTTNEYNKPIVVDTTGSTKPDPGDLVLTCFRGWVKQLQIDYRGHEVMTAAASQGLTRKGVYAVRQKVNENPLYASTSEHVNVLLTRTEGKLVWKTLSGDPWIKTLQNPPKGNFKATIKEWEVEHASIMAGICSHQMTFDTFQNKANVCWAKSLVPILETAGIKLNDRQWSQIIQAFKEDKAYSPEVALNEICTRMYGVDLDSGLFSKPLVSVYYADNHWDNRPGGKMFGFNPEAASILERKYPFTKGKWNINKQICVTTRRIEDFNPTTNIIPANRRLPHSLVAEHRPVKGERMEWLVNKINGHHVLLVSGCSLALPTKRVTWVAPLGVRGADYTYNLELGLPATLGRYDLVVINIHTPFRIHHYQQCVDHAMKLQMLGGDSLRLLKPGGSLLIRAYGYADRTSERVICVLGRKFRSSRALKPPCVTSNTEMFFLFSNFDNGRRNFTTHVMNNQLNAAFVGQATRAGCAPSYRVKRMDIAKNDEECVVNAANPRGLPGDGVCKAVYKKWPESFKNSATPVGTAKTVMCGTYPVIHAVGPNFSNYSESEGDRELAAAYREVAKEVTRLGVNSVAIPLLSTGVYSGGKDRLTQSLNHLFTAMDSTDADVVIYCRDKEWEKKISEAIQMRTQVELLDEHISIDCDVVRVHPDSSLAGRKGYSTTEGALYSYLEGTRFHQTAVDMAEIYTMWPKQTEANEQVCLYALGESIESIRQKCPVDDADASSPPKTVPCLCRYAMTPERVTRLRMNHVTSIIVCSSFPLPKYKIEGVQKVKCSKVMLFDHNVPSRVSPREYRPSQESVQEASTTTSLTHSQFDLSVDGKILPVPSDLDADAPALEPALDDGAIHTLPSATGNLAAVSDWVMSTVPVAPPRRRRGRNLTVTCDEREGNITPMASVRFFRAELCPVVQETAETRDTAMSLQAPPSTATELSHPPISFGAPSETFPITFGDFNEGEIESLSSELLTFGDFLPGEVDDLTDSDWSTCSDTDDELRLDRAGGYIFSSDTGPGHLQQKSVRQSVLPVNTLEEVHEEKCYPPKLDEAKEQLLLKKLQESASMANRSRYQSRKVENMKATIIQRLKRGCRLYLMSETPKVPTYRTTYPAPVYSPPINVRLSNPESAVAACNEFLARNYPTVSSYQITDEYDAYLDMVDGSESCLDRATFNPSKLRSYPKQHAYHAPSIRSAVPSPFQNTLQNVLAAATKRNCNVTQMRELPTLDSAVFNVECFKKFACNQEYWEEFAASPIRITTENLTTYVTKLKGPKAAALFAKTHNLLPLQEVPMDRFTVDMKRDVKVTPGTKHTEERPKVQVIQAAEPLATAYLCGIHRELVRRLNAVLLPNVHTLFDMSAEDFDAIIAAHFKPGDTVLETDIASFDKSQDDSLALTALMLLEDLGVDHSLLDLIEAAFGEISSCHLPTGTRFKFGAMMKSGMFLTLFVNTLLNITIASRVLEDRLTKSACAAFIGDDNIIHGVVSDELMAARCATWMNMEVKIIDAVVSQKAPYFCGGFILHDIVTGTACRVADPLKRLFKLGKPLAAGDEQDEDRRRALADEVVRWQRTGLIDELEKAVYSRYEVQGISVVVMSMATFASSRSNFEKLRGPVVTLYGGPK
National Center for Advancing Translational Sciences (NCATS),
National Institute of Health (NIH), Rockville, Maryland
Chikungunya virus (CHIKV) is a mosquito-borne RNA virus that has emerged as one of the most important global arboviral threats in the last decade. Although the first CHIKV vaccine has recently been FDA approved for use in healthy adults at increased risk, to date, there are no available antiviral drugs for CHIKV infection. CHIKV nsP2 protease plays a crucial role in the processing of the viral polypeptide precursor to release enzymes required for viral replication, thus making it a promising drug target for antiviral discovery. Here, we established a high-throughput pipeline to identify small molecule inhibitors of nsP2 proteolytic activity. The pipeline is composed of a suite of 1,536-well in vitro assays to support quantitative high-throughput (qHTS) screening campaigns. Specifically, we developed a fluorescence resonance energy transfer (FRET)-based assay using a fluorogenic peptide substrate encompassing an endogenous cleavage site and purified recombinant protease domain (nsP2pro). Using this assay, we interrogated ~37,000 small molecules, including those in drug repurposing libraries as well as chemically diverse and medicinal chemistry-friendly compounds. Hits were selected for follow-up validation against full-length nsP2 and an additional peptide. FRET-based 1,536-well assays for papain, hepatitis C virus NS3-4A, and human furin proteases were implemented to characterize compound selectivity. […] Novel compounds were identified to be potential nsP2 inhibitors and molecular docking analyses were performed to explain the binding mode of selected hits. In vitro antiviral activity was evaluated for a subset of compounds using a high-throughput CHIKV infection assay. To our knowledge, the pipeline presented here is unprecedented for CHIKV antiviral discovery research.
PROTOCOL TABLE (as described by Inglese J, Shamu CE and Guy RK. 2007)
SEQUENCE No. (e.g., 1, 2, 3, etc.); […] (e.g., Cells, Incubation, Reagent, etc.); VALUE; DESCRIPTION.
1; Control / Compound; 20 nL; Echo 655 acoustic dispenser, Greiner 1536-well solid bottom black plate.
2; Enzyme; 4 uL; BioRAPTR FRD liquid dispenser (Beckman Coulter).
3; Incubation; 15 min; room temperature.
4; Reagent; 4 uL; 2.5 uM Peptide 2 substrate.
5; Incubation; 1 hr; room temperature.
6; Detection; Fluorescence; WiewLux microplate reader (PerkinElmer), 525 nm excitation, 598/25 nm emission.
NOTES (numbers refer to sequence numbers above).
1. Briefly, 20 nL DMSO, positive control ZnAc (20nM final concentration), and test compounds were transferred into a 1,536-well solid bottom black plate (789176-F, Greiner One) via Echo 655 acoustic dispenser (Beckman Coulter). For primary screens, compounds were tested at 7 concentrations, 1:3 dilution points ranging from 25 uM to 34 nM. Follow-up confirmatory screens were carried out at 11 concentrations, 1:3 dilution points from 25 uM to 0.42 nM.
2. Four uL NSP2 full length enzyme mix (150 nM final concentration) in 10 mM Tris-HCl pH 8.0 with 0.01% Tween 20 assay buffer was dispensed into the plate using a BioRAPTR FRD liquid dispenser (Beckman Coulter).
3. The plate was incubated at room temperature (protected from light) for 15 min
4. Four microliter of peptide 2 substrate (2.5 uM final concentration) in assay buffer was added to the plate.
5. After 1 hour, plates were immediately read on a ViewLux high-throughput CCD imager (Exposure = 10 sec, Gain = High, Speed = Slow, Binning = 2X). The above assay was also incorporated in the NCATS HTS facility41, which allowed for robotic liquid and compound dispensing, microplate handling, and fluorescence reading.
Inglese J, Shamu CE and Guy RK, Reporting data from high throughput screening of small molecule libraries, Nature Chemical Biology, 2007, 3(8): 438-441. doi.org/10.1038/nchembio0807-438.
Background: A counterscreen serves to expose hits that act by an unwanted route or on another target.
For `CCC(C)C(=O)OC1C(C)C2(O)C(C=C(CO)CC3(O)C(=O)C(C)=CC32)C2C(C)(C)C12OC(=O)C(C)C` (centres undefined), the “activity change, negative = inhibition” value was -7.57% [at 17.3 µM].
Consider `N#CSc1cc(SC#N)c(N)nc1N`, for which the Potency was 1.03 µM (active).
Turning to `CO[C@]1(NC(=O)CSC(F)F)C(=O)N2C(C(=O)O)=C(CSc3nnnn3CCO)CO[C@H]21`, the “activity change, negative = inhibition” value was -12.8%.
As to `COC([CH2][Hg])CNC(=O)c1ccccc1OCC(=O)O` (centres undefined), the Potency was 18.3 µM (active).
`Cn1nnnc1Sc1ncnc2n[nH]c(-c3cccc(S(C)(=O)=O)c3)c12`: the Potency is 15.8 µM (active).
As to `Oc1ccc(OC2CCCCO2)cc1` (centres undefined), the “activity change, negative = inhibition” value is -1.39%.
Still for that read-out and setting: as for `C[C@@H]1C[C@@H](O)[C@@]23CO[C@]2(CO)C[C@@H](O)CC3[C@@]12CC(c1ccoc1)OC2=O` (some centres undefined), the figure is 4.95% [at 33.5 µM].
`CCOc1ccc(N(Cc2ccccc2)C(=O)c2nc(S(C)(=O)=O)ncc2Cl)cc1`: the Potency was 14.6 µM (active).
As for `C=CC(=O)c1ccc2ccccc2c1`, the Potency was 11.6 µM (active).
